Data published in PubChem BioAssay AID588591 (National Center for Advancing Translational Sciences (NCATS), 2011).
Several values for one entry are separate records, joined by “and”; a condition that tells them apart may be missing. Equal values may be shown once. Screen size: about 390,000 compounds; about 4,700 (1.2%) were called active. Another 4% or so got no clear call; they are omitted. Calls come from the whole dose curve; as a rule, active = well fitted inhibition curve with a large enough effect; inconclusive = small, poorly fitted or top-dose-only effect, or another doubt; inactive = no such curve, though single readings can be large or run the other way. This excerpt belongs to a sample that is enriched for actives.

target: DNA polymerase eta (Homo sapiens) (UniProt Q9Y253); test: qHTS for Inhibitors of Polymerase Eta; settings: recombinant Pol eta, fluorescent DNA replication assay; series mostly up to 114 µM
Sequence (Q9Y253 whole entry, looked up): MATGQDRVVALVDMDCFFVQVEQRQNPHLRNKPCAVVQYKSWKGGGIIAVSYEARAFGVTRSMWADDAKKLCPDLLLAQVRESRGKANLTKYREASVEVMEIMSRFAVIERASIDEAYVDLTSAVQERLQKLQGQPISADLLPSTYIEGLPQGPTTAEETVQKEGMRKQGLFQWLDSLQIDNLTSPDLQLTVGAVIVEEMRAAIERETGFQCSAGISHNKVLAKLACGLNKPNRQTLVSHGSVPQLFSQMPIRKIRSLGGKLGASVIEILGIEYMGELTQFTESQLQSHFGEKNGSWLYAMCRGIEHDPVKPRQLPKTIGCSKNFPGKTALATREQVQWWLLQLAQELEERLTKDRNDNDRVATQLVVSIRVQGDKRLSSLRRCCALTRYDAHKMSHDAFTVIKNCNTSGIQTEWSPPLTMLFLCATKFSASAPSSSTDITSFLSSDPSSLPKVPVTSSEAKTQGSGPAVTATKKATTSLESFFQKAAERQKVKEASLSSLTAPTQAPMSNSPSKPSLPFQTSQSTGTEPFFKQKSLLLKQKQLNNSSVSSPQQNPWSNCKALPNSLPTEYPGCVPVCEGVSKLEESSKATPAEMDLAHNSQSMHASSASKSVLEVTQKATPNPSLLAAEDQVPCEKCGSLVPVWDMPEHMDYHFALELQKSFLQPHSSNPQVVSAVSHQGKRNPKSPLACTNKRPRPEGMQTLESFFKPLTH
How it was run: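 Fluorescent replication assay: 50 nM final substrate added after a 15 min room-temperature compound preincubation with 10 nM enzyme. Signal taken at 0 min and again at 10 min.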
Potency is the fitted concentration of half-maximal effect.

Potency, inactive:
Cc1ccc(C)c(Cn2c(=O)n(CCC(=O)NCc3ccc4c(c3)OCO4)c(=O)c3sccc32)c1
COc1ccc(C(=O)Nc2cccc(C(=O)OCc3cc(=O)n4c5c(sc4n3)CCCC5)c2)cc1
Cc1ccc(/C=C(\C#N)C(=O)Nc2cc(C)ccc2C)cc1
COc1ccccc1N1CC(C(=O)Nc2nnc(SCC(=O)NCC3CCCO3)s2)CC1=O (stereo not given)
C#CCOCCOCCOCCNc1nc(N2CCN(C(=O)[C@H](CCC(=O)O)n3cc(C(N)CO)nn3)CC2)nc(N2CCN(C(=O)[C@H](Cc3ccc(O)cc3)n3cc(C(N)[C@H](C)CC)nn3)CC2)n1 (stereo not given in full)
Cc1ccc(N2CC(c3nnc(Cc4ccccc4Cl)o3)CC2=O)cc1 (stereo not given)
Cc1c(Cl)cccc1NC(=O)N1CCN(C(=O)c2nsc3ccccc23)CC1
Cc1cccc(N2CCN(C(=O)CCSCc3ccccc3F)CC2)c1C
COc1ccc(CCOC2OC(CO)C(OC(=O)/C=C/c3ccc(O)c(OC)c3)C(O[C@H]3O[C@@H](C)[C@H](O)[C@@H](O)[C@H]3O)C2O)cc1O (stereo not given in full)
O=C(CC1N=C2c3ccccc3N=C(SCc3ccc(F)cc3)N2C1=O)NCc1cccs1 (stereo not given)
CCC(=O)N1c2ccccc2CC1C(=O)N1CCN(c2ccccc2F)CC1 (stereo not given)
CC(=O)c1ccc(NS(=O)(=O)c2ccc(-c3cc(C)no3)s2)cc1
NC(=O)CCN1CCN(S(=O)(=O)/C=C/c2ccccc2)CC1
CCNS(=O)(=O)c1cc(-c2nnc(Nc3cccc(C(F)(F)F)c3)c3ccccc23)ccc1C
C/C=C(\C)C(=O)N1CC2(CC(c3cccc(NC(=O)CCCCC)c3)=NO2)C[C@@H]1C(N)=O (stereo not given in full)
CCOc1ccccc1CNCc1c(C(=O)O)c(C)n(Cc2ccc(C)cc2)c1C
CCCCc1nn2c(=O)cc(COC(=O)c3ccccc3NC(=O)C(C)(C)C)nc2s1
CCOC(=O)c1ccc(NC(=O)CCS(=O)(=O)c2ccc3c(c2)oc(=O)n3C)cc1
Cc1ccc(S(=O)(=O)N2CCCC2C(=O)OCc2nc3sc(C)c(C)c3c(=O)[nH]2)cc1 (stereo not given)
CCSc1nnc2c(n1)OC(c1ccc(OCC(=O)O)cc1)Nc1ccccc1-2 (stereo not given)
O=C(O)c1ccc2c(=O)n3c(nc2c1)/C(=C/c1ccc(OC(F)F)cc1OC(F)F)CC3
COc1ccc(NC(=O)CSc2nc3ccccc3[nH]2)cc1
CCN1CCN(C(c2ccc(C)cc2)c2c(O)cc(C)n(Cc3ccco3)c2=O)CC1 (stereo not given)
CC(N)=NCc1cccc(CN)c1
O=C(CS(=O)(=O)c1cccc2nsnc12)N1CCN(c2cccc(Cl)c2)CC1
CCN(CC)c1nn2c(=O)c(C(=O)NCCc3ccccc3)cnc2s1
COc1cccc(NC(=O)N(Cc2cn(C)c3ccccc23)C2CCCCCC2)c1
O=C(Nc1nnc(S(=O)(=O)N2CCOCC2)s1)c1cccc(Br)c1
Cc1ccc(Cl)cc1NC(=O)Cc1ccc(-n2c(C)nc3cccnc32)cc1
COC(=O)c1cc(S(=O)(=O)N2CCN(c3cc(Cl)ccc3C)CC2)c[nH]1
CCCCOc1ccc(CNC(=O)c2ccc3c(c2)N(C)C(=O)C2CCCCN32)cc1 (stereo not given)
CC1CCN(S(=O)(=O)c2ccc(S(=O)(=O)NCc3ccco3)cc2)CC1
Cc1ccc(OCC(=O)Nc2ccc(OCc3cc(=O)n4c(C)csc4n3)cc2)cc1C
Cc1cc(-c2n[nH]c(=S)n2-c2ccc(C)c(C)c2)no1
COc1ccccc1NC(=O)CSC1=Nc2ccccc2C2=NC(CC(=O)NCc3cccs3)C(=O)N12 (stereo not given)
COc1cc(OC)cc(C(=O)Nc2nnc(SCC(=O)NCC3CCCO3)s2)c1 (stereo not given)
Cc1ccc(Cn2cc(CCC(=O)NCc3ccc(OC(C)C)cc3)c3ccccc32)cc1
O=C(c1cccs1)c1cn(CCOc2ccc(Cl)cc2)c2ccccc12
COc1ccc(OCc2n[nH]c(=S)n2N)cc1
Cn1c(N)c(C(=O)COC(=O)c2ccccc2NCc2ccco2)c(=O)n(C)c1=O
O=C(CSCc1cnn(-c2ccccc2)c1-n1cccc1)NCc1ccc(Cl)cc1
Cc1ccc(S(=O)(=O)N2CCC(C(=O)Nc3cc(C)ccc3C)CC2)cc1
CCOC(=O)c1c(C)[nH]c(C)c1S(=O)(=O)N1CCCC(C(=O)NCc2ccccc2Cl)C1 (stereo not given)
O=C(O)C1=C[C@H](c2cccs2)C[C@H](OCCCCO)O1
COc1ccc(NC(=O)CCN2CCN(CCO)CC2)cc1
O=c1cc(-c2ccccc2)[nH]c2nc(Cl)ccc12
Cc1ccccc1Nc1nn2c(=O)c3ccc(C(=O)NCCc4ccc(Cl)cc4)cc3nc2s1
CCOC(=O)c1c(NC(=O)/C(C#N)=C/c2ccccc2)sc2c1CCC2
COCCNc1ncnc2c1c(-c1ccccc1)cn2-c1ccc(C)c(Cl)c1

Potency, active:
CC(C)c1ccc2c(c1)c(SC(C)(C)C)c(CC(C)(C)C(=O)O)n2Cc1ccc(Cl)cc1 35.5 µM and 25.1 µM
CCOc1ccc(NC(=O)c2ccc(NC(=O)COC(=O)c3ccc(NC(=O)CC#N)cc3)cc2)cc1 1.26 µM
CS(=O)(=O)c1ccc2c(c1)SC1=NC(=O)/C(=C/c3ccco3)C(=N)N12 3.16 µM
Cc1c(Cl)cnc(NC(=O)COC(=O)C2CCCC2)c1Cl 35.5 µM
Cc1ccc(/C=C2\CCn3c2nc2cc(C(=O)O)ccc2c3=O)c(C)c1 79.4 µM
CC(/C=C/C1(O)C(C)CC(=O)CC1(C)C)OC1OC(CO)C(O)C(O)C1O (stereo not given) 31.6 µM
CCOC(=O)Cc1csc(NC(=O)COc2ccc3c(C)cc(=O)oc3c2)n1 31.6 µM
CC1=NN(c2ccc(Cl)c(C(=O)O)c2)C(=O)/C1=C/c1ccc(-c2ccccc2[N+](=O)[O-])o1 20 µM
CN(CCOc1ccccc1)C(=O)c1cc(-c2ccco2)nc2ccccc12 25.1 µM
O=C(CCc1nc2sc3c(c2c(=O)[nH]1)CCCC3)NCC(=O)Nc1ccccc1Br 8.91 µM
CSC1=N/C(=C\C=C\c2cccs2)C(=O)S1 17.8 µM
